# Screening results as filed in PubChem.
# Sampled rows, rich in hits. Any-hit rate of the full collection: about 2.2%.
# PvdQ acylase – blocks Pseudomonas aeruginosa PvdQ acylase activity | purified PvdQ acylase, fluorescence plate reader | inhibition, % at 10 µM | 340,000 compounds, 0.063% hits | AID 488965; in the data active means inhibition above about 30%, passing the limit was not always enough;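 further: 0% = vehicle neutral wells and 100% = reference inhibitor wells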
# C2C12 statin – suppression of simvastatin myotoxicity; C2C12 myotubes + simvastatin, ATP luminescence, 48 h; scaled: DMSO 0, geranylgeraniol control 100; rescue of ATP level, % at 7.49 µM; 330,000 compounds, 0.78% hits; AID 602340;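 active means mean ATP rescue above about 67%, or every replicate alone reaching that limit, limit read from the data, passing the limit was not always enough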;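 further: myotubes were challenged with 10 µM simvastatin during compound exposure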
# miR-122 sensor – blocks miR-122 activity in Huh7 sensor cells | Huh7 miR-122 Renilla luciferase sensor, 48 h; neutral wells = 0, positive control = 100 | activation (reporter increase), % at 12.5 µM | 340,000 compounds, 0.3% hits | AID 602342;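 active means mean replicate activation score at least 90 and every replicate individually at or above 90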;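 further: higher luciferase means less miR-122 activity so hits act as miR-122 inhibitors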
# DENV2 CPE rescue – DENV2-induced cell death inhibition; DENV2-infected cells, cytopathic effect rescue, plate reader; CPE inhibition, % at 9.99 µM; 350,000 compounds, 1.7% hits; AID 651640; in the data active means CPE inhibition above about 20%, passing the limit was not always enough; tested in BHK-21 cells;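 further: 0% = median of neutral control wells and 100% = median of positive control wells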
# PGC1a acetyl inh – modulators of PGC1a acetylation; U2OS PGC1a acetylation, AlphaScreen anti-acetyl-lysine; with virally co-expressed GCN5 acetyltransferase; inhibition, % at 15.6 µM; 350,000 compounds, 0.17% hits; AID 651687;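 active means every replicate shows inhibition of at least 40%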;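 further: 0% = neutral control wells and 100% = positive control wells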
# * = called active by the depositor; . = no result shown; ! = not confirmed by another sample; [ ] = another dose, or the depositor's remark.
SMILES,PvdQ acylase,C2C12 statin,miR-122 sensor,DENV2 CPE rescue,PGC1a acetyl inh
C[C@H]1CCCCO[C@H](CN(C)CC2CC2)[C@@H](C)CN([C@@H](C)CO)C(=O)c2cc(NS(=O)(=O)c3ccc(F)cc3)ccc2O1,.,.,6[16.7 µM],2,5
Nc1ccccc1C(O)(Cc1ccccc1)c1ccccc1 (centres undefined),-10,-6,4,36*,-36
CN=C1c2ccccc2CN1c1cccc(C(=O)OC)c1,-15,100*,0,.,4
CO[C@@H]1CN(C)C(=O)c2ccc(NC(=O)C3CCC3)cc2OC[C@H](C)N(Cc2nccs2)C[C@@H]1C,.,14,-3[16.7 µM],6,.
O=C(NC1CCCCCCC1)c1cc([N+](=O)[O-])ccc1Cl,42*,-20,-8,-3,28
O=C(C[C@H]1CC[C@H]2[C@@H](COC[C@H](O)CN2Cc2ccccc2)O1)NCc1ccccc1Cl,.,0,-5[16.7 µM],-10,-6
O=C(CC1CC1)Nc1ccc2c(c1)[C@@H]1C[C@@H](CC(=O)NC3CCCC3)O[C@@H](CO)[C@@H]1O2,.,0,-4[16.7 µM],-6,-8
CCOc1ccc(N(CC(=O)NC2CCCCC2)C(=O)CNC(=O)c2cccs2)cc1,-1,-4,2,33*,-7
C[C@@H]1CN([C@H](C)CO)C(=O)c2cccc(NS(=O)(=O)c3cn(C)cn3)c2O[C@@H]1CN(C)C(=O)Nc1ccc(F)cc1,.,-9,-2[16.7 µM],-9,-3
O=C(Nc1sc2c(c1C(=O)O)CCC2)c1cccs1,-1,-7,202*,.,-8
Cc1cc(C(F)(F)F)n(-c2nc(C(=O)NNS(=O)(=O)c3ccccc3[N+](=O)[O-])cs2)n1,-13,-3,-3,.,110*
CO[C@H]1CC[C@@H]2CCOc3ccc(C#N)cc3C(=O)N(C)C[C@@H](OC)[C@@H](C)C(=O)N(C)C[C@H]1O2,.,75*,.,-3,.
CN(C)CC(=O)N[C@@H]1CC[C@H](CCn2cc(C3CC3)nn2)O[C@H]1CO,.,0,.,13,2
COC(=O)CSc1nc(C2CC2)cc(C(F)(F)F)c1C#N,-2,99*,4,.,13
CO[C@@H]1CN(C)C(=O)c2ccc(NS(=O)(=O)c3cn(C)cn3)cc2OC[C@H](C)N(CC2CC2)C[C@H]1C,.,-10,.,12,-4
CN(C(=O)c1ccc(NC(=O)Cc2cccc(NC(=O)C3CCN(C(=O)C4CC4)CC3)c2)cc1)C1CC1,-19,-3,6,34*,-13
COC(=O)C[C@@H]1C[C@H]2c3cc(NC(=O)CC4CC4)ccc3O[C@H]2[C@@H](CO)O1,.,-3,-5,24*!,-5
C[C@H]1CN([C@@H](C)CO)C(=O)c2cc(NC(=O)C3CC3)ccc2O[C@@H]1CN(C)Cc1ccc(C(=O)O)cc1,.,-16,1[16.7 µM],4,-5
Cc1cc(=O)oc2cc(OCCSCCN3CCCC3)ccc12,.,.,0,37*,16
Cc1nc(C)c(CC(=O)N/N=C/c2ccc(O)cc2)c(=O)[nH]1,-18,.,.,31*,.
C[C@H](CO)N1C[C@H](C)[C@H](CN(C)Cc2ccc(Cl)c(Cl)c2)Oc2c(NC(=O)c3cnccn3)cccc2C1=O,.,54,6[16.7 µM],-10,-11
C[C@H](CO)N1C[C@H](C)[C@@H](CN(C)S(=O)(=O)c2cn(C)cn2)Oc2c(NC(=O)C3CCCCC3)cccc2C1=O,.,.,.,20,7
CC(C)NC(=O)N(C)C[C@@H]1Oc2cc(C#Cc3ccccn3)ccc2S(=O)(=O)N([C@H](C)CO)C[C@H]1C,.,-2,-5[16.7 µM],22*,-11
CCOC(=O)[C@]12CCCC=C1N(CCC1=CCCCC1)C(=O)[C@H](CC(=O)NCCC(C)C)C2,.,.,.,4,.
Cc1noc(C)c1NC(=O)Nc1ccc2c(c1)C(=O)N([C@H](C)CO)C[C@H](C)[C@@H](CN(C)C(=O)Nc1cccc3ccccc13)OCCCC[C@@H](C)O2,.,.,2[16.7 µM],-10,-6
SMILES,PvdQ acylase,C2C12 statin,miR-122 sensor,DENV2 CPE rescue,PGC1a acetyl inh
Fc1ccc(F)c(C2=NNC(=Nc3ccccc3F)SC2)c1,-23,.,-2,86*,-2
N#C/C(=C\c1cccs1)C(=O)c1ccccc1Cl,.,.,.,78*,.
COCc1cn(CC[C@@H]2CC[C@H](NC(=O)Nc3ccc4c(c3)OCO4)[C@H](CO)O2)nn1,.,2,.,-3,2
CC(C)NC(=O)Nc1ccc2c(c1)C(=O)N([C@H](C)CO)C[C@H](C)[C@H](CN(C)CC1CC1)OCCCC[C@@H](C)O2,.,25,5[16.7 µM],107*,-5
COc1ccc(C(=O)Nc2ncccc2C)cc1S(=O)(=O)N1CCCc2ccccc21,1,.,.,-3,.
COc1ccc(CN(C)C[C@@H]2Oc3ccc(NC(=O)CCC(F)(F)F)cc3CC(=O)N([C@H](C)CO)C[C@H]2C)cc1,.,102*,1[16.7 µM],-1,-17
COc1ccc(S(=O)(=O)N2C[C@H](O)COC[C@@H]3O[C@@H](CC(=O)NCCN4CCCCC4)CC[C@H]32)cc1,.,11,5[16.7 µM],2,-9
N#C[C@H]1[C@@H](c2ccc(C#CC3CCCC3)cc2)[C@H](CO)N1S(=O)(=O)c1ccccc1,.,-31,.,21*,0
C[C@H]1CN([C@@H](C)CO)S(=O)(=O)c2ccc(-c3ccccc3F)cc2O[C@@H]1CN(C)C(=O)C1CC1,.,21,9[16.7 µM],-3,-15
CCOc1ccc(/C=N/n2nnnc2N)cc1OCC,-7,-1,-3,27*,-4
C[C@H]1CN([C@@H](C)CO)C(=O)c2cc(NC(=O)NC3CCCCC3)ccc2O[C@H]1CN(C)S(=O)(=O)c1ccccc1,.,-13,-6[16.7 µM],-2,4
C[C@@H]1CN([C@H](C)CO)C(=O)c2cc(C3=CCCCC3)cnc2O[C@H]1CN(C)C(=O)c1ccc2c(c1)OCO2,.,32,2[16.7 µM],54*,-1
Cc1oc2cc3oc(=O)c(CCC(=O)NCCCn4ccnc4)c(C)c3cc2c1C,-5,-8,-7,21*,-19
C[C@@H]1CCCCO[C@H](CN(C)S(=O)(=O)c2cn(C)cn2)[C@@H](C)CN([C@H](C)CO)C(=O)c2cc(NS(=O)(=O)c3ccc(Cl)cc3)ccc2O1,.,.,12[16.7 µM],9,-5
Cc1ccc(S(=O)(=O)N(C)C[C@@H]2Oc3ccc(NC(=O)CCN4CCOCC4)cc3CC(=O)N([C@H](C)CO)C[C@@H]2C)cc1,.,-2,-3[16.7 µM],6,3
c1ccc(-c2cc(N3CCCCC3)ncn2)cc1,0,.,1,.,1
COc1ccccc1Cn1c(CCCO)nc2ccccc21,-23,7,-1,.,-9
CCCNC(=O)N1CC2(CN(CC3CCOCC3)C2)c2c(n(C)c3cc(OC)ccc23)[C@@H]1CO,.,.,.,-2,-6
O=C(C[C@@H]1CC[C@H]2[C@@H](COC[C@@H](O)CN2C(=O)C2CC2)O1)NCc1ccncc1,.,9,3[16.7 µM],-3,3
COc1ccc(OCC(=O)Nc2nnc(S(=O)(=O)N3CCCCCC3)s2)cc1,-14,113*,-4,0,8
